# From the supplement of paper PMC6555819
# How the values were obtained:
# Assay in all cases: PBM binding z-score (relative to random genomic background probes); higher = stronger binding; sequences stand for … in GC…GCGATTGACAGCGTAGAATGAAGG
# [1] = tested on: FXR:RXRa (NR concentration 270 nM, RXRa partner concentration 90 nM)
# Method in brief: (§1)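 Binding buffer was PBS pH 7.4 with 2% milk, 0.02% Triton X-100, 1 mM DTT, 0.2 mg/mL BSA and 0.4 mg/ml salmon testes DNA. In it, ligand-free nuclear receptor dimers were incubated 1 h on custom Agilent 4×180K protein-binding microarrays carrying double-stranded probes. Antibodies against each partner (one per run) detected binding, and z-scores were calculated against random background probes after regression normalization of scanned fluorescence.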
# [2] = tested on: LXRa:RXRa (NR concentration 270 nM, RXRa partner concentration 90 nM)
# Method in brief: as §1
# [3] = tested on: LXRa homodimer (NR concentration 270 nM)
# Method in brief: as §1
# [4] = tested on: LXRb:RXRa (NR concentration 270 nM, RXRa partner concentration 90 nM)
# Method in brief: as §1
# [5] = tested on: LXRb homodimer (NR concentration 270 nM)
# Method in brief: as §1
# [6] = tested on: PPARa:RXRa (NR concentration 270 nM, RXRa partner concentration 90 nM)
# Method in brief: as §1
# [7] = tested on: PPARg:RXRa (NR concentration 180 nM, RXRa partner concentration 90 nM)
# Method in brief: as §1
# [8] = tested on: PPARg:RXRa 270nM:90nM, anti-RXR (NR concentration 270 nM, RXRa partner concentration 90 nM)
# Method in brief: as §1
# [9] = tested on: PPARg:RXRa 30nM:10nM, anti-RXR (NR concentration 30 nM, RXRa partner concentration 10 nM)
# Method in brief: as §1
# [10] = tested on: PPARg:RXRa 90nM:30nM, anti-RXR (NR concentration 90 nM, RXRa partner concentration 30 nM)
# Method in brief: as §1
# [11] = tested on: PPARg:RXRa DBDmut IVT, anti-RXR (DBD mutation: RXRa K156A/R161A, NR concentration 270 nM, RXRa partner concentration 90 nM)
# Method in brief: as §1
# [12] = tested on: PPARg:RXRa IVT, anti-PPARg (NR concentration 270 nM, RXRa partner concentration 90 nM)
# Method in brief: as §1
# [13] = tested on: PPARg DBDmut:RXRa IVT, anti-PPARg (DBD mutation: PPARg1 K132A/R137A, NR concentration 270 nM, RXRa partner concentration 90 nM)
# Method in brief: as §1
# [14] = tested on: PPARg DBDmut IVT, anti-PPARg (DBD mutation: PPARg1 K132A/R137A, NR concentration 270 nM)
# Method in brief: as §1
# [15] = tested on: PPARg homodimer (NR concentration 180 nM)
# Method in brief: as §1
# [16] = tested on: PXR:RXRa (NR concentration 270 nM, RXRa partner concentration 90 nM)
# Method in brief: as §1
# [17] = tested on: PXR homodimer (NR concentration 270 nM)
# Method in brief: as §1
# [18] = tested on: RARa:RXR (NR concentration 270 nM, RXRa partner concentration 90 nM)
# Method in brief: as §1
# [19] = tested on: RARa homodimer (NR concentration 270 nM)
# Method in brief: as §1
# [20] = tested on: RARb:RXRa (NR concentration 270 nM, RXRa partner concentration 90 nM)
# Method in brief: as §1
Sequence,PBM binding z-score [1],PBM binding z-score [2],PBM binding z-score [3],PBM binding z-score [4],PBM binding z-score [5],PBM binding z-score [6],PBM binding z-score [7],PBM binding z-score [8],PBM binding z-score [9],PBM binding z-score [10],PBM binding z-score [11],PBM binding z-score [12],PBM binding z-score [13],PBM binding z-score [14],PBM binding z-score [15],PBM binding z-score [16],PBM binding z-score [17],PBM binding z-score [18],PBM binding z-score [19],PBM binding z-score [20]
CCTTACGGGTCACTCCAGCTTATAGCATCGGAGT,4.62,3.14,-0.000472,2.66,0.0792,4.46,2.98,3.49,0.864,2.44,2.73,2.95,0.84,0.0391,1.95,2.52,0.285,3.54,0.557,3.56
CATTCAGGGTCAGCTAGGCCAGAGTAGGGACGGC,5.24,4.08,0.181,2.92,1.42,4.82,3.87,3.94,1.29,2.81,1.6,3.11,2.17,0.968,1.47,2.74,0.0308,3.58,0.262,4.42
TCTTGTAGATCAACAGGAGGTTAACAAAGATCGA,0.166,1.73,0.274,1.3,-0.158,1.69,0.373,1.39,2.62,1.92,1.52,1.09,0.689,0.664,0.353,1.08,0.0367,1.36,-0.353,0.717
ATACCAGGGTGATCGTGAGGTCGTTGATACTAAC,1.34,1.44,0.904,1.5,0.0794,1.82,0.781,0.722,0.104,0.486,0.0988,1.34,0.464,0.118,1.12,3.24,1.47,2.44,0.625,1.23
CCTGTTAGTTGACCATAAGGGCAACCGAAGCTCG,0.874,0.297,0.378,0.396,0.499,0.707,0.162,0.397,0.0716,0.159,0.268,0.863,0.531,0.804,1.39,0.426,0.794,0.804,1.03,1.74
TCATCTAGGTAAAGGTGAAAGTCGAACGATATGA,1.37,1.5,0.00636,1.3,0.134,3.3,3.93,4.83,4.58,4.92,4.03,4.69,1.07,0.677,1.57,0.89,0.0192,1.61,0.277,2.05
TCTCGGGGGACACGAAAGGTCAGAGCTCGACATC,4.5,5.39,3.18,5.47,5.76,5.03,3.63,4.96,3.73,4.14,3.01,4.33,6.64,6.38,5.71,5.07,1.76,5.57,2.64,4.48
